# Results as given in PubChem BioAssay (NCI).
# Where “and” joins values, the source holds several entries; their conditions need not be identical. Identical values can stand only once. This is part of a sample that, as a whole, favours compounds with a hit. Of some 83,000 tested, about 20% had one in any assay.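 Growth was measured after 48 h exposure to one concentration of compound in 96-well plates. Values under 10 count as active.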 Calls of active or inactive are those of the source.
# What was measured:
# UACC-62 melanoma = assay: NCI-60 one-dose screen, 48 h (100 = growth as untreated, 0 = no growth, -100 = all killed); conditions: 10 µM unless noted
# TK-10 renal = assay: as above; conditions: 10 µM unless noted
Structure (SMILES),growth (UACC-62 melanoma),growth (TK-10 renal)
CCOc1cc2c(cc1O)C=C[C@@H]1[C@@H]2CC[C@]2(C)[C@@H](O)CC[C@@H]12,-65.7% [100 µM] (active) and -100% [100 µM] (active),-4.09% [100 µM] (active) and -100% [100 µM] (active)
Fc1ccc(Nc2nc(Cl)c3[nH]cnc3n2)cc1Cl,68% [100 µM] (inactive) and 34.7% [100 µM] (inactive),48.7% [100 µM] (inactive) and -27.6% [100 µM] (active)
COC(=O)C(Cc1nc2ccccc2[nH]c1=O)C(=O)C(=O)Nc1cc(C(F)(F)F)ccc1Cl (configuration not stated),-87.8% [100 µM] (active) and -39.4% [100 µM] (active),-90.1% [100 µM] (active) and 0.262% [100 µM] (active)
N#CC1(C#N)C2CCCCC23OC(=N)C1(C#N)C(c1ccco1)O3 (configuration not stated),-50.9% [100 µM] (active),-40.6% [100 µM] (active)
COc1cc([C@H]2OC[C@H]3[C@@H]2CO[C@@H]3c2cc(OC)c3c(c2)OCO3)cc(OC)c1OC,43.3% [100 µM] (inactive) and 24% [100 µM] (inactive),33.1% [100 µM] (inactive) and 24.9% [100 µM] (inactive)
CC1CC(=O)N(N(C)C)C(C#N)(C#N)C1(C#N)C#N (configuration not stated),-96.5% [100 µM] (active) and -97.6% [100 µM] (active),-97.2% [100 µM] (active) and -90.4% [100 µM] (active)
CNC(=S)/C(=N\Nc1nc[nH]c1C(N)=O)C(N)=S,-8.08% [100 µM] (active) and 0.0251% [100 µM] (active),5.27% [100 µM] (active) and 4.34% [100 µM] (active)
CC1OC(Oc2c(-c3cc(O)c(O)c(O)c3)oc3cc(O)cc(O)c3c2=O)C(O)C(O)C1O (configuration not stated),59.6% [100 µM] (inactive) and -60.3% [100 µM] (active),90.9% [100 µM] (inactive) and 92.6% [100 µM] (inactive)
COc1ccc2c(=O)c(-c3cc4c(cc3OC)OCO4)coc2c1,30.1% [100 µM] (inactive) and 25.3% [100 µM] (inactive),8.9% [100 µM] (active) and 12.1% [100 µM] (inactive)
COc1ccc2nc(NC(=O)/C(C#N)=C/c3ccccc3)sc2c1,36.9% [100 µM] (inactive) and 15.8% [100 µM] (inactive),52.5% [100 µM] (inactive) and -23.1% [100 µM] (active)
O=C(CCc1ccc(O)c(O)c1)c1ccc(O)c(O)c1O,-41% [100 µM] (active) and -97.2% [100 µM] (active),74.7% [100 µM] (inactive) and -88% [100 µM] (active)
COc1ccccc1-c1n[nH]c(-c2ccccc2O)n1,62.2% [100 µM] (inactive) and 50.3% [100 µM] (inactive),84.4% [100 µM] (inactive) and 32.7% [100 µM] (inactive)
C=C(C)C(=O)OC1CC2(C)OC(=CC2=O)C(C)CC2OC(=O)C(=C)C12 (configuration not stated),-97% [100 µM] (active),-96.8% [100 µM] (active)
C=C(CCC(C(=O)O)C1CCC2(C)C3=C(CCC12C)C1(C)CCC(O)C(C)(C)C1CC3)C(C)C (configuration not stated),-50.9% [100 µM] (active) and -100% [100 µM] (active),-54.9% [100 µM] (active) and -100% [100 µM] (active)
C[N+](C)(CCNC(=O)c1cccc2cc3ccccc3nc12)Cc1ccc([N+](=O)[O-])s1,63.1% [25 µM] (inactive) and 28.9% [25 µM] (inactive),72% [25 µM] (inactive) and 30.2% [25 µM] (inactive)
NC(N)=Nc1ccc(CC(N)C(=O)O)cc1 (configuration not stated),89% [12.5 µM] (inactive) and 94.1% [12.5 µM] (inactive),107% [12.5 µM] (inactive) and 111% [12.5 µM] (inactive)
N#Cc1nc(C(F)(F)F)oc1N,57.6% [100 µM] (inactive) and 93.3% [100 µM] (inactive),79% [100 µM] (inactive) and 98.6% [100 µM] (inactive)
C=CC1=C(C)C2=NC1=CC1=NC(=C(CC)/C1=C\O)C=C1N=C3C(=C1C)C(=O)[C@H](C(=O)OC)C3=C1NC(=C2)[C@@H](C)[C@@H]1CCC(=O)O,-28.7% [100 µM] (active) and 0.467% [100 µM] (active),3.23% [100 µM] (active) and 7.05% [100 µM] (active)

Structure (SMILES),growth (UACC-62 melanoma),growth (TK-10 renal)
CC(C)O/N=C/c1cc(NC(=S)OC(C)C)ccc1Cl,13.4% [100 µM] (inactive) and 21.6% [100 µM] (inactive),53.5% [100 µM] (inactive) and 36.1% [100 µM] (inactive)
NC(=O)CC1OC(=O)Cc2cc3c(c(O)c21)C(=O)c1c(O)cccc1C3=O (configuration not stated),67.9% [100 µM] (inactive),57.5% [100 µM] (inactive)
Cn1c2c(c3ccccc3c1=O)C(=O)c1ccccc1-2,27.3% [100 µM] (inactive) and -100% [100 µM] (active),-92.2% [100 µM] (active) and -100% [100 µM] (active)
COC(=O)/C(=N\NC(=S)NN)C(C(=O)OC)C(=O)C(=O)Nc1cccc(C(F)(F)F)c1 (configuration not stated),98.2% [100 µM] (inactive) and 59.6% [100 µM] (inactive),155% [100 µM] (inactive) and 108% [100 µM] (inactive)
Cc1ccc(NC(=O)/C(=N\NC(N)=O)c2c(O)c3ccccc3[nH]c2=O)cc1,87% [100 µM] (inactive) and 83% [100 µM] (inactive),123% [100 µM] (inactive) and 118% [100 µM] (inactive)
N#CC1(C#N)N[C@@H](c2ccsc2)[C@H]2C(=O)N(c3ccccc3)C(=O)[C@H]21,23.2% [100 µM] (inactive) and 0.172% [100 µM] (active),55.7% [100 µM] (inactive) and 30.9% [100 µM] (inactive)
COc1ccc2nc(N/N=C/c3ccc(C)s3)cc(C)c2c1,-97.7% [100 µM] (active) and -100% [100 µM] (active),-94.1% [100 µM] (active) and -97.3% [100 µM] (active)
CC(C)/C(Cl)=N/OC(=O)Nc1cccc(C(F)(F)F)c1,-93.1% [100 µM] (active) and -100% [100 µM] (active),-100% [100 µM] (active)
CCO/C=N\C1=C(C#N)SC2=N/C(=C\c3ccc(OC)cc3)C(=O)N21,71.9% [100 µM] (inactive) and 70.7% [100 µM] (inactive),92.7% [100 µM] (inactive) and 103% [100 µM] (inactive)
CCCCCCCCCC(O)CC(=O)c1c(O)cccc1O (configuration not stated),-96.8% [100 µM] (active) and -100% [100 µM] (active),4.56% [100 µM] (active) and 1.03% [100 µM] (active)
COc1ccc(/C=c2\[nH]c3nc(=O)c(N4CCOCC4)c(N)n3c2=O)cc1,67.5% [100 µM] (inactive) and 26% [100 µM] (inactive),72% [100 µM] (inactive) and 6.01% [100 µM] (active)
CNc1nc2c(C)ccc3[nH]c(N(C)C)nc3c-2n1,30.8% [100 µM] (inactive) and 2.14% [100 µM] (active),60% [100 µM] (inactive) and 12.5% [100 µM] (inactive)
Cc1ccc(NC2=N/C(=C/c3ccccc3)C(Cl)=N2)cc1,27.6% [100 µM] (inactive) and 12% [100 µM] (inactive),82.6% [100 µM] (inactive) and -17.1% [100 µM] (active)
Cc1ccc2c(sc(-c3ccc4c(c3)sc(-c3ccc5c(c3)sc(-c3ccc(N(C)C)cc3)[n+]5C)[n+]4C)[n+]2C)c1S(=O)(=O)O (tested in a mixture with another compound),48.6% [100 µM] (inactive) and 10.5% [100 µM] (inactive),106% [100 µM] (inactive) and 47.3% [100 µM] (inactive)
N#CC1(C#N)C2CCCCC23OC(=N)C1(C#N)C(c1ccccc1)O3 (configuration not stated),-40.1% [100 µM] (active),-29% [100 µM] (active)
CC1=C2NCN(C)N=C2C(C#N)(C#N)C1(C#N)C#N,-78.8% [100 µM] (active) and -94.8% [100 µM] (active),-7.38% [100 µM] (active) and -90.4% [100 µM] (active)
CC1(C)Oc2ccc3c(=O)cc(-c4ccc(F)cc4)oc3c2C1C(=O)O (configuration not stated),78.1% [100 µM] (inactive) and 87.8% [100 µM] (inactive),100% [100 µM] (inactive) and 99.3% [100 µM] (inactive)
CCOC(=O)C(=O)C(CCC(=O)c1ccc2ccccc2c1O)C(=O)OCC (configuration not stated),85.4% [100 µM] (inactive) and 81.5% [100 µM] (inactive),125% [100 µM] (inactive) and 106% [100 µM] (inactive)
